Experimental data: PubChem BioAssay AID1159580 (chemical genetic matrix, 2015)
In all, about 5,500 compounds went through this assay and about 2,000 (36%) were called active. Another 18% or so got no clear call; they are omitted. Cut-off read from the data, not from the text of the source: active = normalized growth mostly below about 0.91 (no sharp cut-off); inconclusive = no clear call, values can overlap the other calls; inactive = mostly above about 0.92. This is one part of the list.

Test: chemical genetic growth profiling, strain panel (AID 1159580);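 note: tested at 20 µM; growth read once vehicle control cultures reached saturation at 30 °C; 1 = growth at the plate median or of vehicle wells; lower values mean less growth of the strain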
Settings: growth OD

Measured: normalized growth

CC(=O)N=c1sc(S(N)(=O)=O)nn1C
inactive: S. cerevisiae deletion strains, locus YJR075W, strain HOC1, active compounds read low 1 | S. cerevisiae deletion strains, locus YKL009W, strain mrt4, active compounds read low 1 | S. cerevisiae deletion strains, locus YKL068W, active compounds read low 1 | S. cerevisiae deletion strains, locus YKL085W, strain MDH1 (second series), active compounds read low 1.01 | S. cerevisiae deletion strains, locus YKL085W, strain MDH1, active compounds read low 1.01 | S. cerevisiae deletion strains, locus YKL160W, strain elf1, active compounds read low 1.01 | S. cerevisiae deletion strains, locus YKL190W, strain CNB1, active compounds read low 1.01 | S. cerevisiae deletion strains, locus YKR001C, strain vps1, active compounds read low 0.998 | S. cerevisiae deletion strains, locus YKR026C, strain gcn3, active compounds read low 1.01 | S. cerevisiae deletion strains, locus YKR091W, strain srl3, active compounds read low 1 | S. cerevisiae deletion strains, locus YLL001W, strain dnm1, active compounds read low 1.01 | S. cerevisiae deletion strains, locus YLL026W, active compounds read low 1.01 | S. cerevisiae deletion strains, locus YLL041C, strain sdh2, active compounds read low 1.01 | S. cerevisiae deletion strains, locus YLR027C, strain aat2, active compounds read low 1.01 | S. cerevisiae deletion strains, locus YLR039C, strain RIC1, active compounds read low 1.02 | S. cerevisiae deletion strains, locus YLR058C, strain SHM2, active compounds read low 1.01 | S. cerevisiae deletion strains, locus YLR102C, strain apc9, active compounds read low 1 | S. cerevisiae deletion strains, locus YLR113W, strain HOG1, active compounds read low 1.07 | S. cerevisiae deletion strains, locus YLR221C, strain rsa3, active compounds read low 1 | S. cerevisiae deletion strains, locus YLR258W, strain gsy2, active compounds read low 1.01 | S. cerevisiae deletion strains, locus YLR262C, strain YPT6 (second series), active compounds read low 1.02 | S. cerevisiae deletion strains, locus YLR262C, strain YPT6, active compounds read low 1.04 | S. cerevisiae deletion strains, locus YLR268W, strain sec22, active compounds read low 1 | S. cerevisiae deletion strains, locus YLR320W, strain mms22, active compounds read low 1.04 | S. cerevisiae deletion strains, locus YLR330W, strain CHS5, active compounds read low 1.01 | S. cerevisiae deletion strains, locus YLR342W, strain FKS1 (second series), active compounds read low 1.08 | S. cerevisiae deletion strains, locus YLR342W, strain FKS1, active compounds read low 1.02 | S. cerevisiae deletion strains, locus YLR357W, strain rsc2, active compounds read low 1.03 | S. cerevisiae deletion strains, locus YLR370C, strain arc18, active compounds read low 1.01 | S. cerevisiae deletion strains, locus YLR371W, strain rom2, active compounds read low 1.02 | S. cerevisiae deletion strains, locus YLR384C, strain iki3, active compounds read low 1 | S. cerevisiae deletion strains, locus YLR418C, strain cdc73, active compounds read low 1.04 | S. cerevisiae deletion strains, locus YML016C, strain PPZ1, active compounds read low 1.01 | S. cerevisiae deletion strains, locus YML032C, strain rad52, active compounds read low 0.993 | S. cerevisiae deletion strains, locus YML120C, strain ndi1, active compounds read low 1 | S. cerevisiae deletion strains, locus YML124C, strain tub3, active compounds read low 1.01 | S. cerevisiae deletion strains, locus YMR058W, strain fet3, active compounds read low 1.01 | S. cerevisiae deletion strains, locus YMR078C, strain ctf18, active compounds read low 1.01 | S. cerevisiae deletion strains, locus YMR125W, strain sto1, active compounds read low 1.01 | S. cerevisiae deletion strains, locus YMR129W, active compounds read low 1.01 | S. cerevisiae deletion strains, locus YMR205C, strain PFK2, active compounds read low 1.01 | S. cerevisiae deletion strains, locus YMR223W, strain ubp8, active compounds read low 1.03 | S. cerevisiae deletion strains, locus YMR231W, strain pep5, active compounds read low 1.01 | S. cerevisiae deletion strains, locus YMR307W, strain GAS1, active compounds read low 1.03 | S. cerevisiae deletion strains, locus YNL067W, strain RPL9B, active compounds read low 0.988 | S. cerevisiae deletion strains, locus YNL071W, strain lat1, active compounds read low 1.01 | S. cerevisiae deletion strains, locus YNL128W, strain TEP1, active compounds read low 1.04 | S. cerevisiae deletion strains, locus YNL153C, strain GIM3, active compounds read low 0.979 | S. cerevisiae deletion strains, locus YNL183C, strain NPR1, active compounds read low 0.984 | S. cerevisiae deletion strains, locus YNL209W, strain ssb2, active compounds read low 1.01 | S. cerevisiae deletion strains, locus YNL233W, strain BNI4, active compounds read low 0.967 | S. cerevisiae deletion strains, locus YNL248C, strain rpa49, active compounds read low 1.02 | S. cerevisiae deletion strains, locus YNL250W, strain rad50, active compounds read low 1.04 | S. cerevisiae deletion strains, locus YNL271C, strain bni1, active compounds read low 1 | S. cerevisiae deletion strains, locus YNL298W, strain CLA4, active compounds read low 1.01 | S. cerevisiae deletion strains, locus YNL307C, strain MCK1, active compounds read low 1.02 | S. cerevisiae deletion strains, locus YNL322C, strain KRE1 (second series), active compounds read low 1.01 | S. cerevisiae deletion strains, locus YNR049C, strain mso1, active compounds read low 1.01 | S. cerevisiae deletion strains, locus YNR052C, strain pop2, active compounds read low 1.02 | S. cerevisiae deletion strains, locus YOL006C, strain TOP1, active compounds read low 0.974 | S. cerevisiae deletion strains, locus YOL012C, strain htz1 1.13 | S. cerevisiae deletion strains, locus YOL147C, strain pex11, active compounds read low 1.01 | S. cerevisiae deletion strains, locus YOR001W, strain rrp6, active compounds read low 1.01 | S. cerevisiae deletion strains, locus YOR061W, strain CKA2, active compounds read low 1.01 | S. cerevisiae deletion strains, locus YOR069W, strain VPS5, active compounds read low 1.01 | S. cerevisiae deletion strains, locus YOR070C, strain gyp1, active compounds read low 1.02 | S. cerevisiae deletion strains, locus YOR080W, strain dia2, active compounds read low 1.02 | S. cerevisiae deletion strains, locus YOR083W, strain WHI5, active compounds read low 1.01 | S. cerevisiae deletion strains, locus YOR106W, strain vam3, active compounds read low 1.01 | S. cerevisiae deletion strains, locus YOR136W, strain idh2, active compounds read low 0.997 | S. cerevisiae deletion strains, locus YOR144C, strain elg1, active compounds read low 0.997 | S. cerevisiae deletion strains, locus YOR184W, strain ser1, active compounds read low 1.02 | S. cerevisiae deletion strains, locus YOR231W, strain MKK1, active compounds read low 1.08 | S. cerevisiae deletion strains, locus YOR265W, strain rbl2, active compounds read low 1.01 | S. cerevisiae deletion strains, locus YOR270C, strain vph1, active compounds read low 1.02 | S. cerevisiae deletion strains, locus YOR290C, strain snf2, active compounds read low 1.03 | S. cerevisiae deletion strains, locus YOR316C, strain cot1, active compounds read low 1 | S. cerevisiae deletion strains, locus YPL051W, strain arl3, active compounds read low 1.01 | S. cerevisiae deletion strains, locus YPL055C, strain LGE1, active compounds read low 0.939 | S. cerevisiae deletion strains, locus YPL078C, strain atp4, active compounds read low 1.01 | S. cerevisiae deletion strains, locus YPL106C, strain sse1, active compounds read low 1.03 | S. cerevisiae deletion strains, locus YPL240C, strain hsp82, active compounds read low 1.01 | S. cerevisiae deletion strains, locus YPL241C, strain CIN2, active compounds read low 1.01 | S. cerevisiae deletion strains, locus YPL256C, strain CLN2, active compounds read low 1.08 | S. cerevisiae deletion strains, locus YPR119W, strain clb2, active compounds read low 1 | S. cerevisiae deletion strains, locus YPR141C, strain kar3, active compounds read low 1.01 | S. cerevisiae deletion strains, locus YPR163C, strain tif3, active compounds read low 1.01 | S. cerevisiae deletion strains, locus YPR167C, strain met16, active compounds read low 1 | S. cerevisiae deletion strains, strain wtn01, active compounds read low 1 | S. cerevisiae strains, strain wild type, active compounds read low 1
